# Screening data from PubChem.
# Shown is part of a subset that was picked to be rich in hits.
# DT40 TDP1 CPT: DT40-hTDP1 cell growth loss with CPT. AID 686979. 420,000 compounds, 12% hits. Potency, µM (doses to about 46.2 µM), for the others: at the top dose activity change, negative = growth inhibition, usual class: inhibitors. chicken DT40 Tdp1-/-;hTDP1 cells + 20 nM CPT, ATP luminescence, 48 h; note: potency is the fitted concentration of half-maximal effect; nearly all actives have a fitted effect of over 55% in size
#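 Chicken DT40 Tdp1-/- cells stably complemented with human TDP1 were seeded at 400 cells/well in medium containing 20 nM camptothecin, exposed to pin-transferred compounds, and grown at 37 °C for at least 48 hr. Viability was read as ATP luminescence.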
# IL-1B inflam inh: inflammasome signaling inhibition, IL-1 beta readout | THP-1 LPS/ATP IL-1B secretion, AlphaLISA, 16 h; active compounds read low | activity change, % at 57.5 µM | 360,000 compounds, 4.7% hits; in the data active = activity change below about -50%; inconclusive = mostly about -30% to -49%
#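 Secreted IL-1B measured by AlphaLISA bead assay after 16 h compound exposure of THP-1 cells; compounds (final up to 57.5 uM) added 1 h before LPS (250 ng/mL) and ATP (1.25 mM) stimulation; lower signal means less secretion.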
# HT1080NT lethal: kills 2HG-producing HT-1080-NT fibrosarcoma cells; Potency, µM (doses to about 46.1 µM), for the others: at the top dose activity, negative = less viability, actives largely listed as cytotoxic; 360,000 compounds, 1.6% hits; HT-1080-NT fibrosarcoma viability, CellTiter-Glo ATP luminescence, 48 h;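 note: NT is the 2HG producing partner of a matched IDH1 knockdown line; potency is the fitted concentration of half-maximal effect; 0% = DMSO-treated cells and -100% = media-only wells without cells; nearly all actives have a fitted effect of over 55% in size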
#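 Viability of the 2HG-overproducing fibrosarcoma line after 48 hours of compound exposure at 37 degrees C was determined by luminescence with CellTiter-Glo, and concentration-effect curves were then fitted and categorized.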
# HT1080 IDH1KD tx: toxicity to HT-1080 IDH1 knockdown cells (counter line); 360,000 compounds, 2% hits; HT-1080 IDH1 knockdown viability, ATP luminescence, 48 h; Potency, µM (top dose mostly 46.1 µM), for the others: top-dose activity, negative = toxicity, usual class: cytotoxic; AID 686971;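 note: potency is the fitted concentration of half-maximal effect; 0% = DMSO wells and -100% = cell-free medium wells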
#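 After a 2 h attachment period, IDH1KD HT-1080 cells took pin-transferred compound for 48 h at 37 °C; ATP-based luminescence after 10 min room-temperature reagent incubation reported viability.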
# TDP1 cell noCPT: qHTS for Inhibitors of human tyrosyl-DNA phosphodiesterase 1 (TDP1): qHTS in cells in absence of CPT; Potency, µM (doses to about 46.2 µM), for inactives: at the highest dose activity change, negative = growth inhibition, most hits filed as inhibitors; 420,000 compounds, 15% hits; AID 686978, 2013; DT40 Tdp1-/- hTDP1 cells, no CPT, ATP luminescence, 48 h; note: potency is the fitted concentration of half-maximal effect; nearly all actives have a fitted effect of over 55% in size
#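 Camptothecin absent (DMSO only). Human TDP1-complemented DT40 knockout cells, 400 cells/well, 37 °C for minimum 48 hr; ATP measured via CellTiter-Glo, 30 min dark incubation, luminescence.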
# 12-LOX inh: ALOX12 (human) lipoxygenase inhibition | purified 12hLO, xylenol orange hydroperoxide absorbance | Potency, µM (doses to about 108 µM), for inactives: at the highest dose activity change, negative = inhibition, actives largely listed as inhibitors | 580,000 compounds, 1.1% hits; note: potency is the fitted concentration of half-maximal effect
# Target sequence (P18054 whole entry, looked up): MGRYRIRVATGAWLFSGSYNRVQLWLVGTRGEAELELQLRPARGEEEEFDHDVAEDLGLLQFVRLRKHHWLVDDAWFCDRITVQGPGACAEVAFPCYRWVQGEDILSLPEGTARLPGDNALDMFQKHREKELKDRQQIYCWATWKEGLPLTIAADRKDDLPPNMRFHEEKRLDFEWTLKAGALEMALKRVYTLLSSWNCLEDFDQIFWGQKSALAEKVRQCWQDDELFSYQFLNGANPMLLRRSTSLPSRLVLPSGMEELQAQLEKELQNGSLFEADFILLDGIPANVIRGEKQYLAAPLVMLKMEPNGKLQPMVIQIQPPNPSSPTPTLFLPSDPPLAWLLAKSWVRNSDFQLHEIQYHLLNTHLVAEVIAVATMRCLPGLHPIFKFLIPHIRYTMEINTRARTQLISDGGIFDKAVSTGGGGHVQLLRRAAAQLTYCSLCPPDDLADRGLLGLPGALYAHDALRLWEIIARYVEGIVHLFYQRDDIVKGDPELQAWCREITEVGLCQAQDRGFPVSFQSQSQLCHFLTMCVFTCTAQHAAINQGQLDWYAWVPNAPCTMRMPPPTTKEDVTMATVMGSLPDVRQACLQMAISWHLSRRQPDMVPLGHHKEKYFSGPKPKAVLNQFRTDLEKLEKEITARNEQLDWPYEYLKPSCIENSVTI
#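 Hydroperoxide product was detected by ferrous iron/xylenol orange as the 573 to 405 nm absorbance ratio. Arachidonic acid at 40 uM (final) was turned over for 30 min at room temperature by 150 nM human 12hLO, pH 7.0 Hepes buffer, after 15 min compound preincubation.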
# * marks the source's active call; other numbers are inactive results; i = inactive; u = inconclusive; x = not tested or not shown; [ ] = dose if it differs, or a comment. Unless noted, calls come from the whole dose curve; as a rule, active = well fitted curve in the direction sought with a large enough effect; inconclusive = small, poorly fitted or top-dose-only effect, or another doubt; inactive = no such curve, though single readings can be large; an effect the other way counts as inactive or inconclusive. Unless noted, % is set by controls: 0 for no effect and ±100 for the full control effect.
SMILES,DT40 TDP1 CPT,IL-1B inflam inh,HT1080NT lethal,HT1080 IDH1KD tx,TDP1 cell noCPT,12-LOX inh
CCC1(C)C(Nc2c(C)cccc2C)=NC(=S)N1c1ccc(NC(C)=O)cc1 (configuration not stated),-8.2%,16.9,1.5%,2.7%,-1.8%,-3.9%
CN(C(=O)COC(=O)CSc1ccc([N+](=O)[O-])cc1)c1ccccc1,23.1µM*,0.0,-3.6%,-3.7%,29.1µM*,u
Cc1ccc(-n2ncc3c2CC(C)(C)CC3NC(=O)c2ccccn2)cc1 (configuration not stated),u,-81.0*,u,u,u,-12.8%
CC(C)(CC1Cc2ccccc2C1)NC(=O)C1CC2(CCNCC2)CN1 (configuration not stated),x,x,x,x,x,-13.0%
COc1ccc(N2C(=O)CCC2(C#N)c2ccccc2)cc1 (configuration not stated),x,x,x,x,x,-1.6%
CN(CC(=O)Nc1cccc(F)c1)C(=O)c1sccc1-c1ccccc1,-9.3%,-1.9,-17.2%,-8.0%,-20.7%,2.1%
CCOc1ccc(/C=N/NC(=O)c2ccccc2C)cc1CN1CC2CC(C1)c1cccc(=O)n1C2 (configuration not stated),u,28.1,9.1%,-11.7%,23.1µM*,-18.8%
O=C1NC2(CCN(Cc3ccc(OC(F)(F)F)cc3)C2)OCc2ccccc21 (configuration not stated),x,x,x,x,x,36.2%
CCC(Sc1nnc(-c2ccc(OC)c(OC)c2)c(-c2ccc(OC)c(OC)c2)n1)C(=O)NC1CCCC1 (configuration not stated),16.4µM*,x,x,x,u,-14.1%
CCNc1nc(-c2ccc3c(c2)CCC(=O)N3)cs1,x,x,x,x,x,20µM*
Cc1ccccc1N=C/C=C1\N(C)c2ccccc2C1(C)C,18.4µM*,-10.8,-5.3%,-4.8%,8.2µM*,u
CC1CCCC(C)N1C(=O)COC(=O)c1cc(=O)[nH]c2ccccc12 (configuration not stated),30.5%,15.0,15.3%,13.5%,-14.8%,-12.1%
CCN(Cc1ccncc1)Cc1nc(Cc2ccccc2Cl)no1,u,23.3,u,-17.0%,13µM*,1.8%
COc1ccc(Br)cc1/C=N/NC(=O)C[n+]1ccccc1,18.4µM*,27.7,-0.4%,0.7%,13µM*,30.1%
COC(=O)c1c(NC(=O)CCNCc2ccco2)sc2c1CCC2,23.1µM*,-50.8*,u,u,u,u
COCCCNC(=O)c1c(NC(=O)c2nc(S(C)(=O)=O)ncc2Cl)sc2c1CCCC2,1.03µM*,x,x,x,0.731µM*,-11.8%
Cc1ccc(C(=O)Nc2cc(-c3nn(C)c(=O)c4ccccc34)ccc2N2CCOCC2)cc1,x,x,x,x,x,5.5%
Cc1ccc2c(c1)[C@H]1[C@H](CO2)[C@H](c2ccccc2)[C@]2(C)C(=O)Nc3ccc(Br)cc3C(=O)N12,u,u,-27.1%,u,16.4µM*,u
O=S(=O)(c1cccc(Br)c1)N1CCN(CCc2ccccc2)CC1,u,-10.8,-10.4%,-11.1%,u,u
CC(CCN1CCOCC1)NC(=O)c1cccc(NCC(=O)O)c1 (configuration not stated),x,x,x,x,x,-9.7%
CCN(CC)S(=O)(=O)c1cc(NC(=O)C2CC(=O)N(Cc3ccccc3)C2)ccc1Cl (configuration not stated),u,-14.2,-2.8%,-29.3%,16.4µM*,8.6%
CCOC(=O)COc1ccc(S(=O)(=O)NCc2cccnc2)cc1,0.4%,24.4,0.0%,12.7%,-6.4%,2.9%[57.4 µM]
O=C(Cc1cccs1)NCCSc1c(-c2ccc(Cl)cc2)[nH]c2ccccc12,18.4µM*,-17.1,u,u,13µM*,-6.3%
Cc1ccc(C(=O)NCC(=O)O)cc1C,x,x,x,x,x,-0.6%
O=C(c1ccc(Cn2ccnc2)o1)N1CCCCCC1c1nnc(-c2ccccc2)o1 (configuration not stated),x,x,x,x,x,35.9%
SMILES,DT40 TDP1 CPT,IL-1B inflam inh,HT1080NT lethal,HT1080 IDH1KD tx,TDP1 cell noCPT,12-LOX inh
Cc1nc2ccc(NS(=O)(=O)c3ccc(F)cc3F)cc2s1,u,26.6,6.4%,0.3%,u,23.1%
N#CC1C=Cc2c(ccc3ccccc23)N1C(=O)c1ccccc1 (configuration not stated),0.581µM*,-66.2*,1.84µM*,u,0.92µM*,-20.0%
Cc1onc(-c2ccccc2Cl)c1C(=O)N(C)Cc1ccccc1,u,0.0,5.7%,-9.4%,u,-6.0%
COc1ccc(NS(=O)(=O)c2cccc(C(=O)NNC(=O)CNC(=O)c3cccc(C)c3)c2)cc1,9.5%,14.0,9.6%,3.2%,16.0%,-16.0%
CCOC(=O)C1CCCN(Cc2cn3c(-c4ccc(Br)cc4)nnc3s2)C1 (configuration not stated),5.17µM*,x,x,x,6.51µM*,-13.8%
COc1ccccc1CNC(=O)CN1C(=O)COc2ccc(S(=O)(=O)N3CCCCC3)cc21,u,-7.7,8.4%,9.2%,u,-4.7%
CCC(C)SSc1ncc[nH]1 (configuration not stated),x,x,x,x,x,19.3µM*
CC(C)C(=O)NC(c1ccccc1)c1cc([N+](=O)[O-])c2cccnc2c1O (configuration not stated),18.4µM*,34.1,u,16.4µM*,u,u
CCOC(=O)N/N=C\c1ccccc1OC/C=C/c1ccccc1,u,-10.9,u,u,u,222.3%
COc1ccc(C(=O)N2N=C(C)CC2(O)C(F)(F)F)cc1OC (configuration not stated),x,x,x,x,x,15.7%
COC(=O)[C@]1(C)N[C@H](c2ccc(-c3cccc(Cl)c3)cc2)[C@@H]2C(=O)N(C)C(=O)[C@@H]21,u,-23.8,0.0%,-2.7%,u,-16.3%
CCC(C(=O)Nc1cc(-c2nc3cccnc3s2)ccc1C)c1ccccc1 (configuration not stated),u,x,x,x,20.6µM*,4.7%
Cc1ccc(OCCN(C)Cc2cc(C#CCO)cs2)c(C)c1,x,x,x,x,x,7.5%
Cc1ccc(C)n1-c1nnc(N2CCCC(C(=O)NCc3cccc(F)c3)C2)s1 (configuration not stated),u,x,x,x,-16.6%,-11.7%
CC[C@]1(O)C[C@@H]2CN(CCc3c([nH]c4ccccc34)[C@](C(=O)OC)(c3cc4c(cc3OC)N(C)[C@H]3[C@](O)(C(=O)OC)[C@@H](C(=O)OC)[C@@]5(CC)C=CCN6CC[C@@]43[C@@H]65)C2)C1,0.0841µM*,x,x,x,0.106µM*,u
